TDP1 block = qHTS Assay for Inhibitors of Tyrosyl-DNA Phosphodiesterase (TDP1); AID 485290, 2010; Potency, µM (doses to about 130 µM), for the others: at the top dose activity change, negative = inhibition, most hits filed as inhibitors; recombinant TDP1, AlphaScreen DNA substrate cleavage; Tyrosyl-DNA phosphodiesterase 1 (Homo sapiens), Q9NUW8; actives 0.28% (n = 350,000); note: % is set by controls: 0 for no effect and ±100 for the full control effect; nearly all actives have a fitted effect of over 40% in size
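Recombinant human Tdp1 (E. coli-expressed, 1 nM final) preincubated with compounds 15 min at room temperature, then 5'-biotin/3'-phosphotyrosine-FITC DNA substrate (15 nM final) added for 5 min. AlphaScreen beads (10 ug/ml final) added 10 min; cleavage lowers signal.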
TDP1 cell noCPT = qHTS for Inhibitors of human tyrosyl-DNA phosphodiesterase 1 (TDP1): qHTS in cells in absence of CPT; DT40 Tdp1-/- hTDP1 cells, no CPT, ATP luminescence, 48 h; actives 15% (n = 420,000); Potency, µM (titrated, usually from 46.2 µM), for the others: at the top dose activity change, negative = growth inhibition, actives largely listed as inhibitors; AID 686978, 2013; note: % is set by controls: 0 for no effect and ±100 for the full control effect; nearly all actives have a fitted effect of over 55% in size
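Chicken DT40 Tdp1-/- cells complemented with human TDP1, screened without camptothecin (DMSO vehicle only), 400 cells/well. Compounds pin-transferred, cells incubated at 37 °C for at least 48 hr. Growth read as ATP-dependent luminescence (CellTiter-Glo, 30 min at RT).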
ClpP mod = qHTS Assay for Activators of ClpP | ATP-dependent Clp protease proteolytic subunit (Bacillus subtilis (strain 168)), P80244 | actives 1.9% (n = 340,000) | AID 651965, 2013 | Potency, µM (titrated, usually from 57.5 µM), for the others: at the top dose activity change, negative = active | purified B. subtilis ClpP, FRET peptide cleavage, 20 min; active = well fitted falling curve with a large enough effect; inconclusive = small, poorly fitted or top-dose-only effect; inactive = no such curve, though single readings can be large or run the other way; note: the source files actives as falling curves though it sought activators and does not explain the sign; nearly all actives have a fitted effect of over 65% in size
Target sequence (P80244 whole entry, looked up): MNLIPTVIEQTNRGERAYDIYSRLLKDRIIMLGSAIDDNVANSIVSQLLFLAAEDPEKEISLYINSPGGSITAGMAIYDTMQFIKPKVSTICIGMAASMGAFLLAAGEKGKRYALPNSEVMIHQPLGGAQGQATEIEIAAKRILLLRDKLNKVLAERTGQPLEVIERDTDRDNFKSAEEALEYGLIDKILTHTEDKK
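ClpP 10 microg/mL final, pH 8 Tris/KCl buffer with BSA, glycerol, Tween-20; compound pinned in; FRET-FV substrate; RT 20 min; Ex320/Em430; ΔFRET vs ADEP 5.8 microM, DMSO, no enzyme.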
TDP1 cell CPT = qHTS for Inhibitors of human tyrosyl-DNA phosphodiesterase 1 (TDP1): qHTS in cells in presence of CPT | chicken DT40 Tdp1-/-;hTDP1 cells + 20 nM CPT, ATP luminescence, 48 h | Potency, µM (doses to about 46.2 µM), for inactives: at the highest dose activity change, negative = growth inhibition, usual class: inhibitors | actives 12% (n = 420,000) | AID 686979, 2013; note: % is set by controls: 0 for no effect and ±100 for the full control effect; nearly all actives have a fitted effect of over 55% in size
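Cell growth measured by CellTiter-Glo luminescence after a minimum 48 h, 37 C compound exposure with 20 nM CPT in Tdp1-knockout DT40 cells stably expressing hTDP1, seeded 400/well; qHTS titration format.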
* = called active by the depositor; u = inconclusive; x = not tested or not shown; [ ] = remark or other dose. Hits are enriched below; roughly 17% of the tested compounds scored in any of these assays. Unless noted, calls come from the whole dose curve; as a rule, active = well fitted curve in the direction sought with a large enough effect; inconclusive = small, poorly fitted or top-dose-only effect, or another doubt; inactive = no such curve, though single readings can be large; an effect the other way counts as inactive or inconclusive. Potency is the fitted concentration of half-maximal effect.

SMILES	TDP1 block	TDP1 cell noCPT	ClpP mod	TDP1 cell CPT
COC(=O)[C@@H]1[C@H]2SC(C)(C)[C@H](C(=O)OC)N2C(=O)N1Cc1cc2ccccc2n1S(=O)(=O)c1ccccc1	x	13µM*	-1%	u
Nc1nc(Cl)nc2c1ncn2[C@@H]1O[C@H](CO)[C@H](O)C1F (some centres not stated)	4%	x	x	x
CCCCc1nc2c(c3c1C[C@H](C)OC3)CN(C(=O)NCCCC(=O)OCC)CC2	0%[12.3 µM]	x	x	x
COCOCCn1cc(CN2CCS(=O)(=O)N(Cc3ccc(-c4ccc(C)cc4)cc3)C(C(C)C)C2=O)nn1 (configuration not stated)	x	u	-1%	u
Cc1ccc(CSCCNC(=O)c2ccc(Cl)c(S(=O)(=O)N3CCOCC3)c2)cc1	3%	18µM*	3%	u
CS(=O)(=O)c1oc(-c2ccc(F)cc2)nc1S(=O)(=O)c1ccc(Cl)cc1	0%	0.82µM*	-12%	0.58µM*
COCc1cc(C)n(CC(=O)N2CCCC2)c(=O)c1C#N	5%	17%	3%	-19%
Cc1cccc(-c2nnc(SCCOc3ccc4c(C)cc(=O)oc4c3)o2)c1	6%	u	10µM*	u
NC(N)=NC(N)=Nc1ccc(SC(F)(F)F)cc1	5%	9.2µM*	-1%	10µM*
O=S(=O)(c1ccc(Cl)cc1)N1CCc2ccccc21	x	15µM*	1%	u
CCN(CC)c1ccc(/C=N/NC(=O)c2c(Cl)cnn2C)c(O)c1	8%	5.8µM*	-6%	3.7µM*
Cc1ccc2c(c1)C(c1ccc(N3CCOCC3)cc1)=NNC(c1cccs1)=N2	2%	u	1%	u
CC(CC(c1ccccc1)N1CCc2ccccc2C1)=NO (configuration not stated)	x	18µM*	0%	u
Nc1ncnc2c1ncn2[C@H]1C[C@H](O)[C@@H](CO)O1	0%	u	0%	6.5µM*
COc1ccc(C(=O)CCNc2cccc(Cl)c2)cc1	0%	u	-2%	u
COc1cccc(CNC(=O)[C@@H]2CCCN2C(=O)[C@@H]2CCCN2S(=O)(=O)c2ccc(OC)c(C)c2)c1	x	u	4%	u
COc1cccc(C(O)c2nc(-c3cccc(C(=O)O)c3)cs2)c1 (configuration not stated)	x	-2%	-1%	-2%
CC(C)c1cc(C(=O)N2CCCC(C(=O)c3ccc4ccccc4c3)C2)on1 (configuration not stated)	-3%	26µM*	x	u
CCc1c2c(nc3ccc(OC)cc13)-c1nc3ccccc3c(=O)n1C2	4%	x	x	x
CC(=O)Nc1cccc(C)c1	0%	3%	2%	-9%
COc1ccc(C(=O)C2CC2c2ccc3c(c2)OCO3)cc1 (configuration not stated)	-9%	-23%	x	-24%
CCCS(=O)(=O)NCc1c(C)ncc2c1CCN(C(=O)/C=C/c1cccc(Cl)c1)C2	x	-20%	x	5%[9.04 µM]
O=C(c1ccccc1)c1ccc(N2CCOCC2)c(NC(=O)c2ccco2)c1	5%	21µM*	0%	u
Cc1noc(C)c1COc1cccc(C(=O)OC(C)C(=O)Nc2ccc3c(c2)OCO3)c1 (configuration not stated)	0%	0.82µM*	1%	1µM*
Cc1ccc(COC[C@H](CC(C)C)N2CCN(C(=O)c3cccc(C(F)(F)F)c3)CCC2=O)cc1	x	u	2%	u
SMILES	TDP1 block	TDP1 cell noCPT	ClpP mod	TDP1 cell CPT
O=C(/C=C/c1ccc(S(=O)(=O)N2CCOCC2)cc1)NCc1ccc(Cl)cc1	4%	18µM*	0%	u
COc1ccc(CN(C(=O)c2cccc(OC)c2)C2CCS(=O)(=O)C2)cc1 (configuration not stated)	7%	5%	x	17%
O=c1cc(N2CCN(c3ccccc3)CC2)[nH]c(=O)n1Cc1ccc(F)cc1	-2%	-28%	-3%	-25%
Cc1ccccc1CSc1cn(CC(=O)N2CCCCCC2)c2ccccc12	3%	23µM*	1%	u
CC(C)(C)NC(=O)CCN(/N=C/c1ccncc1)C1=NS(=O)(=O)c2ccccc21	x	-10%	x	-8%
CSc1ncccc1C(=O)Nc1cccc(S(=O)(=O)N2CCCCC2)c1	1%[56.1 µM]	15µM*	2%	u
COc1ccc(NC(=O)C2=CC(c3ccc(C)cc3)=NS(=O)(=O)N2C)cc1OC	x	21µM*	1%	23µM*
Cc1ccccc1-c1cnc(C(O)c2ccc(Cl)cc2C)[nH]1 (configuration not stated)	x	u	0%	u
Cc1noc(C)c1-c1nccc(NCc2cccnc2)n1	x	-1%	x	6%
COC(=O)c1cc(S(=O)(=O)NCc2ccccc2OC)cn1C	3%	8.2µM*	-2%	u
CC(=O)c1ccc(NC(=O)c2cnsn2)cc1	4%	-6%	3%	-2%
CCOc1[nH]c(/N=C/c2ccc(OC)cc2)c(C#N)c1C#N	1%	-11%	-17%	-29%
CCOC(=O)C1=C(COC(=O)/C=C/c2ccc(OC)cc2OC)NC(=O)NC1C (configuration not stated)	9%	15µM*	15%	u
CNC(=O)CN(Cc1ccccc1)S(=O)(=O)c1ccc(Cl)cc1	0%	4%	-1%	-9%
Cc1c(Cl)cccc1NC(=S)N1CCN(c2ccc([N+](=O)[O-])cn2)CC1	x	-14%	2%	-1%
COc1ccc2cc3[n+](cc2c1OC)CCc1cc2c(cc1-3)OCO2	2%	2.3µM*	-1%	3.7µM*
CCC(C(=O)Nc1cc(OC)ccc1OC)n1c(C)c2cnn(-c3ccccc3)c(=O)c2c1C (configuration not stated)	8%	u	-5%	u
Cc1ccc(C2(c3ccccc3)NC(=O)N(CC(=O)NCc3ccccc3)C2=O)cc1C (configuration not stated)	0%	23µM*	-1%	u
CC1(C(=O)NS(=O)(=O)c2ccccc2C(F)(F)F)CCN1C(=O)c1cccc(F)c1 (configuration not stated)	x	-14%	2%	-10%
O=S(=O)(NCc1nc(N2CCCC2)c2cc(Cl)ccc2n1)c1ccccc1OC(F)(F)F	x	-27%	x	18%[9.04 µM]
CN1CCN(c2ccc(S(=O)(=O)N3CCOCC3)cc2NC(=O)COc2ccc(F)cc2Cl)CC1	6%	u	-6%	26µM*
Cc1cc(C)cc(N2C(=O)CC(Sc3ncn[nH]3)C2=O)c1 (configuration not stated)	x	1.5µM*	x	2.6µM*
Cc1cc2c(s1)c1cnn(Cc3ccc(C(F)(F)F)cc3)c(=O)c1n2C	-4%	x	x	x
CCOc1cccc(C2c3[nH]c4ccccc4c3CCN2C(=O)CSCc2ccc(F)cc2)c1 (configuration not stated)	5%	26µM*	-2%	18µM*
CC(C)(C)OC(=O)N1CCC(c2cc(=O)n3[nH]c(-c4ccc(Cl)cc4)cc3n2)CC1	2%	23µM*	-7%	21µM*
